DRD3 agonist – agonists of human D3 dopamine receptor | P35462 | D3R DiscoveRx beta-arrestin cells, luminescence, 90 min | max activation, % | 410,000 tested, 0.58% active; in the data active = max activation above about 30%
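Agonist mode: compounds and dopamine controls were applied to plated cells for 90 min at 37 degrees C after an overnight attachment at 1500 cells/well. Luminescent read-out followed 30 - 60 minutes at room temperature with DiscoveRx detection reagent.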
D1 potentiator – human D1 dopamine receptor positive modulation | P21728 | HEK293 TREx D1 cells, calcium flux, dopamine EC20 potentiation | potentiation, % at 10 µM | 360,000 tested, 0.036% active | AID 504651; in the data active = potentiation above about 30%
Target sequence (P21728 whole entry, looked up): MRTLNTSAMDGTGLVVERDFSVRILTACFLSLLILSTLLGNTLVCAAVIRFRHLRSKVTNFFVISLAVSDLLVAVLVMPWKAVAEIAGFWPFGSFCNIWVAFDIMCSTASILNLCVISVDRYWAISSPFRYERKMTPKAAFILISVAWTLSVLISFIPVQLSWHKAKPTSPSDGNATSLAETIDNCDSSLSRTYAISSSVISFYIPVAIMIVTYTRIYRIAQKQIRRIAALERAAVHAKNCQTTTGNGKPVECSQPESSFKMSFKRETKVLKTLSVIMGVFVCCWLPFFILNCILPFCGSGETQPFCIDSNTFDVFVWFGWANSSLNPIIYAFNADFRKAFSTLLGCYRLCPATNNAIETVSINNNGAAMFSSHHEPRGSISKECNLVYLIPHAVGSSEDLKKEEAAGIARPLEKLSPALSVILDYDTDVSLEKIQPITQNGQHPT
D1 agonist – agonists of human D1 dopamine receptor. P21728. HEK293 T-REx D1 cells, calcium flux, agonist mode. activation, % at 2 µM. 360,000 tested, 1% active; in the data active = activation above about 30%
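Tetracycline-induced HEK293 TREx D1 cells, force-coupled to calcium signalling, were dye-loaded with a no-wash calcium kit. Compound was pin-added after a 10 s baseline. Fluorescence was read kinetically at 1 cycle/s for 180 s, with calcium rises flagged as agonism.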
D3 antag – antagonists of human D3 dopamine receptor | P35462 | D3R cells, DiscoveRx beta-arrestin luminescence, antagonist mode; active compounds read low | max response, negative = inhibition, % | 360,000 tested, 2.5% active | AID 652054; in the data active = max response below about -50%
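Cells plated overnight at 1500 cells/well, then exposed to library compounds with dopamine controls for 90 minutes at 37 degrees C. DiscoveRx reagent added for 30–60 minutes at room temperature; luminescence read, quantitative HTS format.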
D1 antagonist – human D1 dopamine receptor antagonism. HEK293 TREx D1 cells, calcium flux, dopamine EC80; active compounds read low. AID 504652. P21728. 360,000 tested, 3.2% active. activity change, negative = inhibition, % at 10 µM; in the data active = activity change below about -30%
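After overnight tetracycline induction at 30 C, force-coupled D1 HEK293 cells took up a no-wash calcium dye at room temperature. Compounds were added and monitored 180 s, and the response to EC80 dopamine was then recorded.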
A number is an active result; . = inactive; ? = inconclusive; / = not tested or not shown. In the library only some 6% were active in any assay of this set; here they are far more common.

SMILES	DRD3 agonist	D1 potentiator	D1 agonist	D3 antag	D1 antagonist
CCCc1[nH]nc2c1C(c1ccc(OCCN3CCOCC3)c(OC)c1)C(C#N)=C(N)O2 (stereo unspecified)	.	.	.	-64.3	.
COc1ccc(N(CC(=O)NCCOc2ccccc2)S(=O)(=O)c2ccc(C)cc2)cc1	.	.	.	.	.
COc1ccccc1-c1cc(C(=O)N/N=C/c2cccs2)c2ccccc2n1	.	.	.	-78.1	.
Cc1ccc(NC(=O)c2cnc(SCC(=O)N3CCOCC3)n(C)c2=O)cc1	.	.	.	/	/
CCCCN(CCCC)S(=O)(=O)c1ccc(C(=O)Nc2nnc(CSC)o2)cc1	.	.	.	-113.1	.
Cc1ccc(S(=O)(=O)N(C)C[C@H]2Oc3ncc(-c4ccccc4)cc3C(=O)N([C@@H](C)CO)C[C@@H]2C)cc1	.	/	/	.	/
N#CC1=C(N)NC(SCC(=O)O)=C(C#N)C12CCCC2	.	.	.	.	.
COc1ccc(C(=O)Nc2cc(C(C)=O)c(/C=C/N(C)C)oc2=O)cc1	.	.	40.6	.	.
Cc1cccc(-c2nc3c(cnn3-c3ccccc3)c(=O)n2-c2ccc(Br)cc2)c1	.	.	.	/	.
Cc1ccc(Cn2c(SCc3ccc(C(=O)NC4CCCC4)cc3)nc3ccncc32)cc1	.	.	.	/	-37.2
C=C(C)Cn1cnc2cc(C)c(C)cc21	.	.	.	.	.
Cc1ccc(SCCNS(=O)(=O)c2ccc3c(c2)OCCO3)cc1	.	.	.	.	-33
c1ccc(-c2cncnc2)cc1	.	.	.	.	-32
COc1ccc(C2CC(c3ccc(F)cc3)=NN2c2ccccc2)cc1OC (stereo unspecified)	.	.	.	.	-78.4
CC(=O)NC(c1ccccc1)c1nc(-c2cncnc2)cs1 (stereo unspecified)	.	/	/	.	/
NCCCC[C@H](NC(=O)[C@@H]1CCCN1C(=O)[C@@H]1CSSC[C@H](N)C(=O)N[C@@H](Cc2ccccc2)C(=O)N[C@@H](Cc2ccccc2)C(=O)N[C@@H](CCC(N)=O)C(=O)N[C@@H](CC(N)=O)C(=O)N1)C(=O)NCC(N)=O	.	/	/	/	/
S=C(NCc1ccccc1)NCc1ccccn1	.	.	.	.	.
CCCn1c(=O)[nH]c(=O)c2c1nc(-c1ccccc1)n2CCN1CCOCC1	.	.	.	.	/
N#CC1=C(N)N(c2ccccc2)C(c2cccc([N+](=O)[O-])c2)C1(C#N)C#N (stereo unspecified)	.	.	.	.	-30
CCC(C)(C)NS(=O)(=O)c1cc(-c2cc(C)no2)ccc1C	.	.	.	/	.
CCCNC(=O)c1c(N)n(-c2cccc(OC)c2)c2nc3ccccc3nc12	.	.	.	.	.
CC(C)(C)C(=O)N1CCN(c2c(Cl)cccc2[N+](=O)[O-])CC1	.	.	.	.	-52
Cc1cc(N)c(NC2=CC(=O)CC(C)(C)C2)cc1C	.	.	31.4	.	.
O=C(OCCCN1CCCC1)C1(c2ccccc2)CCCC1	.	.	.	-54.2	.
CCn1c(SCC(=O)Nc2ccc(Cl)cc2)nc2nc3c(cc2c1=O)CCCC3	.	.	.	.	.
SMILES	DRD3 agonist	D1 potentiator	D1 agonist	D3 antag	D1 antagonist
CCc1ccccc1NC(=S)NC1CC2CCC(C1)N2Cc1ccco1 (stereo unspecified)	.	.	.	-53.3	.
COc1ccc(NC(=O)C(Cc2c[nH]c3ccccc23)NC(=O)OC(C)(C)C)cc1 (stereo unspecified)	.	.	.	/	.
Cc1cccc(C)c1N(CC(=O)Nc1cc(Cl)ccc1Oc1ccccc1)S(C)(=O)=O	.	.	.	-54	.
COc1ccc(N2Cc3ccccc3C2=O)cc1	.	.	.	.	.
Cc1ccc(C(=O)O)cc1Nc1nc2ccccc2n2nnnc12	.	.	.	/	.
CC(=O)c1cccc(Nc2cc(C)nc3c(C)cccc23)c1	.	.	.	.	-65.8
O=[N+]([O-])c1ccc(S(=O)(=O)Nc2nnc(C(F)(F)F)s2)cc1	.	.	.	.	-52
c1ccc2[nH]c(CSc3nc4ccccc4o3)nc2c1	.	.	32.7	.	.
CN[C@@H]1[C@@H](O)[C@@H](O[C@@H]2[C@@H](O)[C@H](OC3OC(CN)=CCC3N)[C@@H](N)C[C@H]2N)OC[C@]1(C)O (stereo partly specified)	.	/	/	/	/
S=C(NCC1CCCO1)N1CCN(c2nc(-c3ccc(Cl)cc3)cs2)CC1 (stereo unspecified)	.	.	.	.	-30
COc1ccc(OCC(O)CN2CCN(c3ccccc3)CC2)cc1 (stereo unspecified)	.	.	.	?	.
C=CCC(C(=O)NC(C)c1ccccc1)C(=O)NC(C)c1ccccc1 (stereo unspecified)	.	.	32.4	.	.

Screening results as filed in PubChem.
